Screening data from PubChem BioAssay.
IMPase inh = qHTS Assay for Identifying the Cell-Membrane Permeable IMPase Inhibitors; Inositol monophosphatase 1 (Rattus norvegicus), P97697; CHO-M1 cells, IP1 accumulation, HTRF TR-FRET ratio; inhibition (IP1 accumulation), % at 46.1 µM; 120,000 tested, under 10 active; AID 901, 2007; active = well fitted curve in the direction sought with a large enough effect in the signal ratio, not every such curve was filed as active; inconclusive = small, poorly fitted or top-dose-only effect, or a change in a side signal; inactive = no such curve, though single readings can be large or run the other way; the % refers to the signal ratio;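 also: cells stimulated with carbachol in lithium chloride buffer; higher means more IMPase inhibition seen as more IP1 and lower FRET ratio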
Target sequence (P97697 whole entry, looked up): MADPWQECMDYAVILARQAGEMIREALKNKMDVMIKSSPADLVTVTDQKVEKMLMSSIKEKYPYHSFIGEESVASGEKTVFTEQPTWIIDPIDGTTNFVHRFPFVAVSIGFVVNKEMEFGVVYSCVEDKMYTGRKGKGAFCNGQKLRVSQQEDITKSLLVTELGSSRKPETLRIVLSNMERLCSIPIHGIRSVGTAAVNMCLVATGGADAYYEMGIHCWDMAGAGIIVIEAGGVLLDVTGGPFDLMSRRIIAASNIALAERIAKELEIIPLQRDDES
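CHO-M1, 2000 cells/well, cultured 16–30 h; cpd up to 46 uM; carbachol (50 uM solution, stimulation buffer w/ 50 mM LiCl, pH 7.4), 30 min 37C; IP-One TR-FRET, 10 min RT; Ex 320/Em 665, 620; Hill-fit AC50.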
HPGD block = qHTS Assay for Inhibitors of HPGD (15-Hydroxyprostaglandin Dehydrogenase) | Potency, µM, hits mostly inhibitors | purified HPGD, NADH fluorescence kinetic, PGE2 substrate | 150,000 compounds, 4.3% hits | 15-hydroxyprostaglandin dehydrogenase [NAD(+)] (Homo sapiens), P15428
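20 nM HPGD preincubated 15 min at room temperature with compound in 50 mM Tris-HCl pH 8, 0.01% Tween 20. Started with 1 mM NAD+ and 30 uM prostaglandin E2; NADH fluorescence (360/450 nm) read 5 times over 30-s intervals, last minus first.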
ALDH1A1 inh = qHTS Assay for Inhibitors of Aldehyde Dehydrogenase 1 (ALDH1A1); Aldehyde dehydrogenase 1A1 (Homo sapiens), P00352; Purified ALDH1A1, NADH fluorescence, propionaldehyde substrate; Potency, µM (doses to about 75.3 µM), usual class: inhibitors; 220,000 compounds, 7.3% hits; AID 1030, 2008
Target sequence (P00352 whole entry, looked up): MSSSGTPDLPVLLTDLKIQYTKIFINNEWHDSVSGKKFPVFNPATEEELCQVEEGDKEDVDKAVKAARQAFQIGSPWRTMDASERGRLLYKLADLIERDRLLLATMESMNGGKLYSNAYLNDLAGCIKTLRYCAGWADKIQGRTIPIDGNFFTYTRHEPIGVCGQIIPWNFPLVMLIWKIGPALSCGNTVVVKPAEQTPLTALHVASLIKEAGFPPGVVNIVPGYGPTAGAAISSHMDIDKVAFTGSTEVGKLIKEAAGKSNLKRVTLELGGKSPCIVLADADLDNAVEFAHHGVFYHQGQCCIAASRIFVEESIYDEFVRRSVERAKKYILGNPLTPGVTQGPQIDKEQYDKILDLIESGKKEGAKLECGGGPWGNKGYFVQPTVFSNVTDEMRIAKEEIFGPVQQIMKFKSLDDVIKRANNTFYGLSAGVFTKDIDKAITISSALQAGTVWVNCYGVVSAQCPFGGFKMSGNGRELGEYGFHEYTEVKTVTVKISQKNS
Each line names hits and unclear results; the compound was inactive in the other large screens. Rows were chosen to be rich in hits. Some 9% of all compounds tested hit in one or more screens of this group. Unless noted, calls follow the shape of the dose curve; as a rule, active = well fitted inhibition curve with a large enough effect (not every such curve was filed as active); inconclusive = small, poorly fitted or top-dose-only effect, or another doubt; inactive = no such curve, though single readings can be large or run the other way.

OC(CN1CCN(c2ccccc2)CC1)c1ccc2c(c1)CCN2 (stereo unspecified)	ALDH1A1 inh 7.08µM
Cn1c(-c2ccc(F)cc2)cnc1NCc1ccc(C#N)cc1	ALDH1A1 inh 5µM
COC(=O)CCN(C1CCCCC1)S(=O)(=O)c1ccc(S(=O)(=O)N2CCCCC2)cc1	ALDH1A1 inh 1.8µM
Cc1ccc(S(=O)(=O)c2nc(S(C)(=O)=O)sc2NCC2CCCO2)cc1 (stereo unspecified)	ALDH1A1 inh inconclusive
CCCC/C(C)=N/NC(=O)c1cn(-c2ccccc2)nc1-c1ccccc1	IMPase inh inconclusive, ALDH1A1 inh 0.562µM
C/C(=N/NC(=O)c1ccoc1C)c1ccc(NC(=O)C2CCCC2)cc1	none (no result: IMPase inh)
CCCCN(C)C(=O)c1cn(CC)c2nc(C)ccc2c1=O	none
O=C(NC1CCCC1)c1n[nH]c2ccccc12	none (no result: IMPase inh, HPGD block)
Oc1ccc(/C=N/NC(=S)Nc2cccnc2)c(O)c1	HPGD block inconclusive
CC12COC3(C(=O)Nc4ccccc4F)CC1CCC32C (stereo unspecified)	none (no result: IMPase inh, HPGD block)
COc1ccc(OC)c(Cc2nnc(CCC(=O)NC3CCCCCCC3)o2)c1	none (no result: IMPase inh, HPGD block)
COc1ccccc1/C=C/C(=O)c1ccccc1	none (no result: IMPase inh, HPGD block)
Cc1c(/C=C/C(=O)c2ccccc2)cnn1C	HPGD block inconclusive, ALDH1A1 inh inconclusive
C=CCc1cccc(C2NC(C(=O)O)CCC2C)c1 (stereo unspecified)	none (no result: IMPase inh, HPGD block)
CN1CCC(=NNC(=O)c2cn(-c3ccccc3)nc2-c2ccccc2)CC1	ALDH1A1 inh 1.26µM (no result: IMPase inh)
COc1cccc(CC(NC(C)=O)C(=O)NC2CCN(C(=O)C3CC3)CC2)c1OC (stereo unspecified)	none (no result: IMPase inh, HPGD block)
CCCc1noc2c1/C(=N\O)CC(CC(C)SCC)C2 (stereo unspecified)	HPGD block 8.9µM, ALDH1A1 inh inconclusive
Oc1cccc(/C=N/NC(=S)Nc2cccnc2)c1O	HPGD block 32µM, ALDH1A1 inh inconclusive (no result: IMPase inh)
COc1ccc(NC(=O)CCCSc2nc(-c3ccco3)cc(C(F)(F)F)n2)c(OC)c1	none (no result: HPGD block, ALDH1A1 inh)
Cc1ccc(CNC(=O)CSCc2ccccc2)cc1	none (no result: IMPase inh, HPGD block)
O=C1C(Cl)=C(N2CCOCC2)C(=O)N1c1ccccc1Cl	ALDH1A1 inh inconclusive
CCN1CCN(Cc2nc3c(c(=O)n(C)c(=O)n3C)n2CCc2ccccc2)CC1	none (no result: IMPase inh)
CCCCOc1ccc(CNC(=S)N/N=C/c2ccc(OC)c(OC)c2)cc1	HPGD block 15.8µM
CC1CN(C)C(c2ccccc2)C(C)C12NC(=O)NC2=O (stereo unspecified)	ALDH1A1 inh 7.08µM
Cc1onc(-c2ccccc2Cl)c1C(=O)Nc1sc2c(c1C#N)CCC2	HPGD block inconclusive, ALDH1A1 inh inconclusive
CC1CCc2nc(NC(=O)CN3CCN(c4ccccc4)CC3)sc2C1 (stereo unspecified)	ALDH1A1 inh inconclusive
O=C(CSc1nnc2scc(-c3ccccc3)n12)N1CCN(Cc2ccccc2)CC1	none
CCOCCCNC(=O)c1ccc(N(C)S(=O)(=O)c2ccc(OC)cc2)cc1	HPGD block 1.58µM
CCCCN1CNC(=S)N(Cc2ccccc2)C1	none
COc1ccc(S(=O)(=O)NC2(C(F)(F)F)N=C(c3ccccc3)NC2=O)cc1 (stereo unspecified)	none (no result: IMPase inh)
Fc1ccccc1C(NCCc1ccc(Cl)cc1)c1nnc(-c2ccccc2)o1 (stereo unspecified)	none (no result: HPGD block, ALDH1A1 inh)
COc1ccccc1CNC(=O)CSc1ccsc1[N+](=O)[O-]	none (no result: IMPase inh, HPGD block)
CCC(Oc1ccccc1)C(=O)N1CC(C)CC(C)C1 (stereo unspecified)	none
COC(=O)Cn1c(CN2CCC(Cc3ccccc3)CC2)nc2c1c(=O)n(C)c(=O)n2C	ALDH1A1 inh inconclusive
O=C(Nc1ccc2oc(=O)ccc2c1)c1ccc(-c2cccc([N+](=O)[O-])c2)o1	ALDH1A1 inh 7.94µM (no result: IMPase inh, HPGD block)
Cn1cccc1C(=O)N1CCC2(CC1)CN(Cc1ccc(C#N)cc1)C2	none (no result: IMPase inh)
CCOC(=O)Cc1c(C)nc2c(-c3cccc(Br)c3)c[nH]n2c1=O	HPGD block inconclusive, ALDH1A1 inh inconclusive
COC(=O)c1sc2nc(CSc3nc4ccc(C)cc4[nH]3)[nH]c(=O)c2c1C	none
COc1ccc(S(=O)(=O)N(Cc2cccs2)C2CCCC2)cc1	ALDH1A1 inh 8.9µM
Cn1c(SCC2CCCO2)nnc1-c1ccc([N+](=O)[O-])cc1 (stereo unspecified)	none (no result: IMPase inh, HPGD block)
CCN(CC)S(=O)(=O)c1cccc(NC(=O)c2cc(=O)[nH]c3ccccc23)c1	none
CCN(CC)c1ccc(NC(=S)NC(=O)c2cccs2)cc1	ALDH1A1 inh 8.9µM (no result: IMPase inh, HPGD block)
N#CCCN(C(=O)Nc1ccc(Cl)c(Cl)c1)c1ccccc1	ALDH1A1 inh inconclusive (no result: IMPase inh)
Cc1cc(C)n(-c2nc3cc(Cl)ccc3nc2N2CCN(c3cccc(C)c3C)CC2)n1	none (no result: HPGD block, ALDH1A1 inh)
C=CC[C@@H]1C=C[C@@H](O/N=C(/C)CCC(=O)OC[C@@H]2O[C@H](C#Cc3ccccc3)C=C[C@@H]2Oc2ccc(C)cc2)[C@@H](CO)O1	none (no result: IMPase inh, HPGD block)
C/C(=N/NC(=O)CNc1ccc(Cl)cc1C)c1ccc(C)cc1	none (no result: IMPase inh, HPGD block)
CCCCC(=O)NNC(=S)NC(=O)c1ccc(C)cc1	ALDH1A1 inh 25µM (no result: IMPase inh, HPGD block)
COc1cc(OC)c(OC)cc1CNCCNC(=O)c1nonc1N	none
O=C(NCCc1c[nH]c2ccccc12)C1CCC(Cn2c(=S)[nH]c3ccccc3c2=O)CC1 (stereo unspecified)	none
Cc1cc(=O)oc2cc(OCC(=O)N/N=C/c3cc([N+](=O)[O-])ccc3O)ccc12	ALDH1A1 inh inconclusive
CC(C)c1ccc(CN(C(=O)c2cc3ccccc3oc2=O)C2CCS(=O)(=O)C2)cc1 (stereo unspecified)	ALDH1A1 inh inconclusive
CCOC(=O)c1sc(NC(C)=O)nc1C	HPGD block inconclusive, ALDH1A1 inh inconclusive
CCOc1ccc(C(=O)N2CCN(Cc3ccccc3)CC2)cc1	none
O=C(NCc1ccccn1)C1CCN(Cc2cnn(-c3ccccc3)c2-n2cccc2)CC1	ALDH1A1 inh 25µM
CCN(c1ccccc1)S(=O)(=O)c1ccc(NC(=S)NC(=O)c2cccs2)cc1	ALDH1A1 inh 6.3µM
Cc1ccc(C(=O)NC2CCCCCC2)o1	HPGD block 25µM
COCCN(C(=O)Cc1cccs1)C(C(=O)NCc1ccc(OC)cc1)c1ccc(OC)cc1 (stereo unspecified)	ALDH1A1 inh 2.2µM
CCOC(=O)c1cc(C)[nH]c(=S)c1C#N	ALDH1A1 inh 20µM
S=C1NCCOCCOCCOCCNC(=S)N2CCOCCOCCN1CCOCCOCC2	none (no result: IMPase inh, HPGD block)
CCN(CC)c1ccc(/C=N/NC(=O)c2ccco2)cc1	ALDH1A1 inh 10µM (no result: IMPase inh)
COC(=O)[C@@]1(Cc2ccc(F)cc2)[C@H]2c3cc(C(=O)N4CCCC4)n(CCc4c[nH]c5ccc(OC)cc45)c3C[C@H]2CN1C(=O)c1ccccc1	none (no result: IMPase inh)
Cc1ccc(-c2csc3nnc(SCC(=O)Nc4nsc(-c5ccccc5)n4)n23)cc1	ALDH1A1 inh 8.9µM
CC(OC(=O)c1ccc(F)cc1)C(=O)Nc1nc(-c2cccc([N+](=O)[O-])c2)cs1 (stereo unspecified)	none
O=C(O)[C@H]1C[C@H](C(=O)O)N1	none (no result: HPGD block, ALDH1A1 inh)
COCCN(C(=S)Nc1c(C)cc(C)cc1C)C(C)c1cccnc1 (stereo unspecified)	HPGD block 7.94µM, ALDH1A1 inh inconclusive (no result: IMPase inh)
